We go through 17 compounds from PubChem BioAssay (NCATS).

Experiment [1] is described as follows: Primary qHTS for small molecule stabilizers of the endoplasmic reticulum resident proteome: Secreted ER Calcium Modulated Protein (SERCaMP) assay (AID 1508630). Also: % is scaled to controls: 0 for no effect and ±100 for the full control effect. In short, it runs like this:
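GLuc-SERCaMP-expressing SH-SY5Y cells, pretreated 16 h with compound, are challenged with thapsigargin to empty ER calcium stores; after 4 h, coelenterazine is added directly to the medium and luminescence is imaged.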
(Quantitative high-throughput screening tests each substance at several concentrations.)

In experiment [2] the target is Cytochrome P450 1A2 (Homo sapiens) (UniProt P05177). As to the kind of experiment: p450-cyp1a2 (AID 410; calls by dose curve; also: potency is read from the fitted curve at half-maximal effect). Put shortly:
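Luminescent readout of luciferin formed from Luciferin-ME by human CYP1A2; data normalized against complete inhibition by 57 uM furafylline. Enzyme 20nM, substrate 100uM at Km, 100mM KPO4 buffer, 60 min reaction at room temperature.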

Experiment [3] has as its target Glucocorticoid receptor (Homo sapiens) (UniProt P04150). As to the kind of experiment: GR-GFP Redistribution (AID 450;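 active = compounds whose dose series gives a full or clear partial fitted curve of increased nuclear translocation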; also: potency is read from the fitted curve at half-maximal effect). Conditions: U2OS GR-GFP nuclear translocation, laser cytometry, 2 h.
The target is the same in experiment [4]. As to the kind of experiment: GR-EFC Redistribution (AID 451; calls by dose curve; also: potency is read from the fitted curve at half-maximal effect). Conditions: CHO-K1 GR-EFC translocation, beta-gal luminescence, 2 h. In short, it runs like this:
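Translocation of GR-ED fusion to nuclear EA restores b-gal, read by luminescence after 1 h room-temperature detection. Engineered CHO-K1 biosensor cells, 1,000/well, exposed 2 h at 37 C to titrations up to 46 uM final.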

Experiment [5] concerns the target Ubiquitin carboxyl-terminal hydrolase 1 (Homo sapiens) (UniProt O94782). As to the kind of experiment: Inhibitors of USP1/UAF1: Pilot qHTS (AID 504865).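 Also: rhodamine fluorescence freed from ubiquitin-rhodamine substrate followed over time; top concentration of the series differs between compounds; % is scaled to controls: 0 for no effect and ±100 for the full control effect; nearly all actives have a fitted effect of over 35% in size.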 In short, it runs like this:
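Deubiquitinase activity followed as kinetic rhodamine fluorescence release from 150 nM Ub-Rho. 1 nM USP1/UAF1 with compound, after 15 min room-temperature preincubation, in HEPES pH 7.8 buffer containing TCEP, EDTA, BSA and Tween-20.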

In experiment [6] the target is DNA dC->dU-editing enzyme APOBEC-3G (Homo sapiens) (UniProt Q9HC16). As to the kind of experiment: qHTS for inhibitors of Vif-A3G interactions: Validation (AID 588379). Also: 0% is about no effect. In short, it runs like this: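 HeLa cells stably expressing Vif and A3G-eYFP, 700 cells/well, incubated overnight at 37 deg C, then exposed to compound overnight at 37 deg C. Inhibition of Vif-mediated degradation read as increased yellow fluorescence (Ex 488/Em 500-530) by laser-scanning cytometry.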
DNA dC->dU-editing enzyme APOBEC-3G (Homo sapiens), sequence (Q9HC16 whole entry, looked up): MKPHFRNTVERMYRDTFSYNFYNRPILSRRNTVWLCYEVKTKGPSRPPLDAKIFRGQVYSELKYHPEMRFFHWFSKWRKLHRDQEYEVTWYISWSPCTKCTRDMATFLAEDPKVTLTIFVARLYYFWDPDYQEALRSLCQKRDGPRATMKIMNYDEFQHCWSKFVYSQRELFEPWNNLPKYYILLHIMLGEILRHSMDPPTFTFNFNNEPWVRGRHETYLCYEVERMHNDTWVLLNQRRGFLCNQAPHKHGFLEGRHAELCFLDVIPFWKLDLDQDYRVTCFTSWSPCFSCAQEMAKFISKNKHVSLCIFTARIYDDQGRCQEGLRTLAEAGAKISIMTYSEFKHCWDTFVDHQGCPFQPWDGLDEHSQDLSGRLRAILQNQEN

Experiment [7] can be described thus: Stat Signaling Pathway (AID 446; active = well fitted curve in either direction with a large enough effect, not every such curve was filed as active;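 also: ME-180 cervical cancer cells given 40 pM IL-6 alongside compound; SIE-controlled beta-lactamase reporter measured as 460/530 nm FRET emission ratio; % is scaled to controls: 0 for no effect and ±100 for the full control effect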). Conditions: ME-180 SIE beta-lactamase reporter, IL-6 stimulated, 5 h; at 38 µM (top of the series). Put shortly: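 Reporter line: ME-180 cervical carcinoma, SIE-beta-lactamase. Treatment: compound with 40 pM IL-6, 5 hrs, 37 C, in low-serum OPTI-MEM with 10 mM HEPES pH 7.3. Detection: 460/530 nm fluorescence.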
Experiment [8] deals with Mitogen-activated protein kinase 10 (Mus musculus) (UniProt Q61831). As to the kind of experiment: JNK3 AlphaScreen Assay (AID 530; active = well fitted curve in either direction with a large enough effect, not every such curve was filed as active;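 also: kinase came from lysate of stimulated human HepG2 cells; signal reports phosphorylation of biotinylated GST-cJun 1-79 at Ser73 with 10 µM ATP; % is scaled to controls: 0 for no effect and ±100 for the full control effect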). Put shortly: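 Compound titrations were preincubated 15 minutes at room temperature with substrate, antibody and pre-activated JNK3-containing HepG2 lysate. Reactions were started with 10 uM ATP and stopped with EDTA-containing bead buffer for AlphaScreen detection.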
Background: In Alpha technology, singlet oxygen from a donor bead excites a nearby acceptor bead.

Experiment [9] deals with 3',5'-cyclic-AMP phosphodiesterase 4B (Homo sapiens) (UniProt Q07343). As to the kind of experiment: qHTS Assay for Inhibitors of PDE-IV (AID 607; active = well fitted activation curve with a large enough effect in the main read-out, with a control signal flat, not every such curve was filed as active; also: % of control where 0% means no effect). Put shortly: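 Cell-based read-out of cAMP via a modified cyclic nucleotide-gated channel and membrane potential dye (535/590 nm) in HEK293 cells expressing PDE4 endogenously. Compounds tested up to 22.9 uM final; 100 uM RO 20-1724 reference.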
3',5'-cyclic-AMP phosphodiesterase 4B (Homo sapiens), sequence (Q07343 whole entry, looked up): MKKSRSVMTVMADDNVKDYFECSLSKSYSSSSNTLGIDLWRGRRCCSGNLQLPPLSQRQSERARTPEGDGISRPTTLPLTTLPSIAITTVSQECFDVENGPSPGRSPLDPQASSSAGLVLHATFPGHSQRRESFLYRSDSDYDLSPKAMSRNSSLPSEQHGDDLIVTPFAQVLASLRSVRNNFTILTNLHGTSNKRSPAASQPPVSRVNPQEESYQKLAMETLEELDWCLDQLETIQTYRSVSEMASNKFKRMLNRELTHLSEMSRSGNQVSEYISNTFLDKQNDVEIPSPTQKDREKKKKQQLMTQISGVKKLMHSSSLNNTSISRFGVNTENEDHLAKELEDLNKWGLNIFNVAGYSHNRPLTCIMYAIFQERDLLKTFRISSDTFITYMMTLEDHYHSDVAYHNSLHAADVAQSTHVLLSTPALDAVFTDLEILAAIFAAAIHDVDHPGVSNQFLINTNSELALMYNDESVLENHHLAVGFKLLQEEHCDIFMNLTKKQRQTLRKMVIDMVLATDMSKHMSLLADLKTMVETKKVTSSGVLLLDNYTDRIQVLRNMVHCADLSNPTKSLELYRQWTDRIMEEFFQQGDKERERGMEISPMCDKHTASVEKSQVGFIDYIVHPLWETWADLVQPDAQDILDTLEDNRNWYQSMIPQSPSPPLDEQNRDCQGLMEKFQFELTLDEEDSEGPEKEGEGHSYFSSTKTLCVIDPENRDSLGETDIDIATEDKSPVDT

Experiment [10] is described as follows: qHTS Assay for Lipid Storage Modulators (AID 1519; calls by dose curve; as to activity change, negative = inhibition: % is scaled to controls: 0 for no effect and ±100 for the full control effect). Conditions: Drosophila S3 cells, BODIPY lipid droplet/cell ratio, laser cytometry, cells loaded with oleic acid; for activity change, negative = inhibition: at 57.5 µM (top of the series). Put shortly: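 Cells seeded at 5,000 per well were treated with compounds over a concentration series and loaded with oleic acid (400 uM, as added). Lipid droplet fluorescence (488 nm excitation, 500-530 nm channel) was read by laser-scanning cytometry and normalized to 20 uM Triacsin C.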

A short description of experiment [11]: HEK293 18hr Apoptosis Induction qHTS against the NCATS CANVASS Library (AID 1347357). Also: 0% is about no effect. In short, it runs like this:
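Caspase-Glo 3/7 luminescence (15 min, room temperature) measured apoptosis after an 18-hour, 37 degrees C exposure of HEK293 cells (500 cells/well) to compounds in 11 points.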

Experiment [12] can be described thus: qHTS for Antimalaria activity screened against the NCATS CANVASS Library (AID 1347380).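 Also: Plasmodium falciparum strain Dd2 asexual parasites grown in red blood cells; nearly all actives have a fitted effect of over 40% in size.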 In short, it runs like this:
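Dd2 strain, infected erythrocytes 2.5% Hct final / 0.3% parasitemia. 11-pt qHTS titration, 72 h, 37C, 5% O2, 5% CO2. Lysis buffer + SYBR Green, 18 h, fluorescence 485/535 nm.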

The nature of experiment [13]: Inflammasome Signaling qHTS Counterscreen: IL-1-beta AlphaLISA counterscreen against the NCATS CANVASS Library (AID 1347381).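 Also: cell-free check with purified IL-1β in medium and no THP-1 cells; 0% is about no effect.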 In short, it runs like this: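 Cell-free interference check: compounds added to medium spiked with 4 pg purified IL-1β. Anti-IL-1β acceptor beads (6 ug/mL) with 0.6 nM biotinylated antibody added for 1 h at RT, then streptavidin donor beads (24 ug/mL) for 30 min in the dark. AlphaLISA read at 680/615 nm.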

Experiment [14] can be described thus: qHTS for inhibitors of ER calcium dysfunction: SERCaMP assay screened against the NCATS CANVASS Library (AID 1347393).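 Also: % is scaled to controls: 0 for no effect and ±100 for the full control effect; lower secreted reporter signal means inhibitor of ER calcium depletion; nearly all actives have a fitted effect of over 40% in size.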 In short, it runs like this: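 Thapsigargin-induced ER calcium depletion drives GLuc-SERCaMP secretion from SH-SY5Y cells; compounds given 16 h beforehand were scored by lowered coelenterazine luminescence after 4 h challenge.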
Experiment [15] in a line: qHTS for Inhibitors of Plasmodium falciparum (DD2) proliferation (AID 504314). Also: potency is read from the fitted curve at half-maximal effect.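 As to activity, negative = inhibition: parasite DNA measured by SYBR Green fluorescence after red cell lysis; plate controls were DMSO vehicle for no effect and artemisinin wells for full effect.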 Put shortly:
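Infected RBCs, 0.3% parasitemia, 2.5% Hct; compound 72 h, 37C/5% CO2; lyse + SYBR Green I, RT overnight, dark; read ex485/em535; normalize to DMSO and artemisinin 0.29 uM.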

Where [16] appears, read: measured here: cell count channel max response.
The mark [17] stands for this setting: measured here: lipid channel max response.

Records with an inconclusive call do not appear. Where a structure was tested more than once in an assay, its records may differ in their call. Calls of active or inactive are those of the source. Unless noted, calls follow the shape of the dose curve; as a rule, active = well fitted curve in the direction sought with a large enough effect; inconclusive = small, poorly fitted or top-dose-only effect, or another doubt; inactive = no such curve, though single readings can be large; an effect the other way counts as inactive or inconclusive. Some results are limits rather than exact numbers.

Ubiquitin carboxyl-terminal hydrolase 1 (Homo sapiens), sequence (O94782 whole entry, looked up): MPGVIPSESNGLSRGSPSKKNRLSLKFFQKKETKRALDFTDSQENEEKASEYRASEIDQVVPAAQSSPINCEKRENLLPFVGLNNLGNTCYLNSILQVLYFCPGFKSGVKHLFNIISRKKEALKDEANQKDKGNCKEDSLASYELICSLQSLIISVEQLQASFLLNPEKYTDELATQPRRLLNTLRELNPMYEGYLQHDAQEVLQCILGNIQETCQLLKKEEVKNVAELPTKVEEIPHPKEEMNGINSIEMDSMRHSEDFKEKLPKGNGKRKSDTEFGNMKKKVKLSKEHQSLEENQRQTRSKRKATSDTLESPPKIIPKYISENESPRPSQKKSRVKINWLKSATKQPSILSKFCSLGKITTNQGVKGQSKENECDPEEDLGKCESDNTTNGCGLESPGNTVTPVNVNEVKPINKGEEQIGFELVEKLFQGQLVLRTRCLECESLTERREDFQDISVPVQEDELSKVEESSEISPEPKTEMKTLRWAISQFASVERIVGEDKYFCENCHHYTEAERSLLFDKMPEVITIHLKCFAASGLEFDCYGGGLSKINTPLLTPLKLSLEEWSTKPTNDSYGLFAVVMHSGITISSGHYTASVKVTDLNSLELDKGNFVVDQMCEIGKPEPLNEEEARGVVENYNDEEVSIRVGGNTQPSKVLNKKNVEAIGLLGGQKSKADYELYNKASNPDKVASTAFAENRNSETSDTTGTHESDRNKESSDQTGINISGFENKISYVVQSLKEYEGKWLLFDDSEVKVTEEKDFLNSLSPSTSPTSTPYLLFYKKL
Glucocorticoid receptor (Homo sapiens), sequence (P04150 whole entry, looked up): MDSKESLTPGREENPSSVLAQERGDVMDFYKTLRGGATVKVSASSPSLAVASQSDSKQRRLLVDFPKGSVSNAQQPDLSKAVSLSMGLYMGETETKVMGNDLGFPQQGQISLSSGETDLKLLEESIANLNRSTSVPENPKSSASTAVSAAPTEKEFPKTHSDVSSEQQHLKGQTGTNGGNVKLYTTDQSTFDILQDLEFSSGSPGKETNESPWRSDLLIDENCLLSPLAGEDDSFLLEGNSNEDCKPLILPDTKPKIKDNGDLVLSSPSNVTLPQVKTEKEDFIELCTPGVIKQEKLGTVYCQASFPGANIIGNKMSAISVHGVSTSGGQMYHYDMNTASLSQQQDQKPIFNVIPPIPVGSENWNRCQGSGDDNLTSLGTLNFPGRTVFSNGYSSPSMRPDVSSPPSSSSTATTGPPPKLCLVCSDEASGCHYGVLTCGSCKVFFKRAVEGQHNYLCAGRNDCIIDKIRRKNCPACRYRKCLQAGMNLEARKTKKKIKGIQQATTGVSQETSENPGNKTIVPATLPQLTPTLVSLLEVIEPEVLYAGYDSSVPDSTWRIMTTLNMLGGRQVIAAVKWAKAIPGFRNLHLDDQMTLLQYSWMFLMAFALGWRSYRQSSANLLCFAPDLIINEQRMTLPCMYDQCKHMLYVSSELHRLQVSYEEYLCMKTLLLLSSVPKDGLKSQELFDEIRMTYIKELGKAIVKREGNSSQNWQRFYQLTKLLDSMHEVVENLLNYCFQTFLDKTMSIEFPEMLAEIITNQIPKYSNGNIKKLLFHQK
Cytochrome P450 1A2 (Homo sapiens), sequence (P05177 whole entry, looked up): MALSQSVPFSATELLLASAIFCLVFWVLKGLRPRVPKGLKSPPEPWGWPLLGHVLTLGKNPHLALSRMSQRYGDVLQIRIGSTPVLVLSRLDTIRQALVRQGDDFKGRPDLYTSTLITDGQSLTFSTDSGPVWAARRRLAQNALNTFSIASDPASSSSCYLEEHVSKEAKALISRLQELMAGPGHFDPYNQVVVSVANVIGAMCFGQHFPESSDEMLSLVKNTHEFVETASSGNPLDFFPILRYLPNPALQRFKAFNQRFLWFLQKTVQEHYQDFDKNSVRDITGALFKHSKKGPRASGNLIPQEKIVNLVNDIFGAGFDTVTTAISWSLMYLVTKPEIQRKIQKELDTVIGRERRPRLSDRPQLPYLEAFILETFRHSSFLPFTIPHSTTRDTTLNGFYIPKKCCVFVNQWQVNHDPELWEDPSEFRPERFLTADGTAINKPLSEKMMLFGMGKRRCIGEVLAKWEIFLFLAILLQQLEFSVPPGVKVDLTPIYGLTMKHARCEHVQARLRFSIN

Regarding `CCCCC[C@H](O)/C=C/[C@H]1C(=O)C=C[C@@H]1C/C=C\CCCC(=O)O`, the activity change, negative = inhibition in experiment [1] was -10.1% [at 3.88 µM] (inactive).
On to `CN1Cc2c(C(=O)OC(C)(C)C)ncn2-c2ccsc2C1=O`, for which the figures for the Potency in experiment [2], in experiment [3] and in [4] were 15.8 µM (active), > 46 µM (inactive) and > 46 µM (inactive), respectively. The Potency result in experiment [5], in experiment [6] and in [1] was “inactive” throughout.
Regarding `COC(=O)c1c(-c2cc(OC)c(OC)c(OC)c2)c2ccnc(OCc3ncccn3)c2c(=O)n1Cc1ccnc(C)c1`, the Potency entry in experiment [2], in [8], in [9], in [6] and in experiment [1] was “inactive” in each case. In addition, the activity, negative = inhibition in experiment [7] was -8.52% (inactive). In addition, the Potency in [3] and in experiment [4] was > 46 µM (inactive) in each case.
Regarding `NC1(C(=O)O)CCC1`, the Potency in experiment [3] and in experiment [4] was > 46 µM (inactive) each time. Besides, the Potency entry in experiment [8], in experiment [9], in experiment [5], in experiment [6] and in experiment [1] was “inactive” each time. Further, the activity change, negative = inhibition in [10] was 3.54% (inactive). For the same compound, the max response in [10] (setting [16]) is -18.5%; in experiment [10] (setting [17]), -13.7%.
Take `COc1cc(O)c2c(=O)c(O)c(-c3ccc(O)c(O)c3)oc2c1`: in experiment [10], the activity change, negative = inhibition is 4.09% (inactive). Also, the results for the max response in experiment [10] (setting [16]) and in [10] (setting [17]) were -9.74% and -5.25%, respectively. For the same compound, the Potency entry in [5] is “inactive”.
With `N[C@H](CCC(=O)NCC(=O)O)C(=O)O`, the Potency result in experiment [2], in experiment [9], in experiment [5], in experiment [6] and in experiment [1] was “inactive” throughout. The Potency in [3] and in experiment [4] was > 46 µM (inactive) in each case. Besides, in experiment [10], the activity change, negative = inhibition is -2.27% (inactive). Moreover, the max response in experiment [10] (setting [16]) stood at 4.97%; in experiment [10] (setting [17]), 3.09%.
As to `Oc1ccc(/C=C2/c3cc(O)cc(O)c3C(c3ccc(O)cc3)[C@H]2c2cc(O)cc(O)c2)cc1` (some centres undefined), the Potency entry in experiment [11], in [12] and in experiment [14] was “inactive” each time. In [13], the result was inactive.
As for `CCCCc1cc2c(cn1)C(=O)C(C)(OC(C)=O)C(=O)C2` (centres undefined), in experiment [15], the Potency is 1.69 µM (active) and the activity, negative = inhibition is -3.91% [at 1.12 µM] (inactive).
For the compound `C=CCC12OC3(OC)CC1[C@H](C)[C@@H](c1ccccc1)C2[C@@]3(C)O` (some centres undefined), in experiment [15], the Potency entry was “inactive”.
`C[C@@H]1CC[C@H]2C(=O)O[C@@H](COc3ccc(C(C)(C)C)cc3)CN2[C@H]1c1ccc(Br)cc1`: the Potency entry in experiment [15] was “inactive”.
On to `CCN1C(=NCc2ccccc2)N[C@@H](c2ccccc2)[C@H](C(=O)OC)[C@H]1C`, for which the Potency entry in experiment [15] was “inactive”.
The same measure, in the same setting: the value for `C=CCN1c2ccccc2[C@]23C[C@@H](C(=O)OC)N(C(=O)c4cccs4)C2=NC(C(=O)OC)=C(C(=O)OC)[C@H]13` was “inactive”; that for `CC12C=C(C=CCCc3ccco3)C(C)(C1)C(CCc1ccco1)CC2=O` (centres undefined) was “inactive”; that for `CC1=CC[C@@H](COc2ccccc2)O[C@@]2(C1)C(=O)N(Cc1ccccc1C(F)(F)F)c1ccccc12` was “inactive”.
On to `COC(=O)C1=C2C=C(C)CC(C)N2C(=O)NC1c1ccccc1` (centres undefined), for which the Potency entry in [15] is “inactive”.
The same measure, in the same setting: then `COC(=O)C12C[C@H](C)C3C(C)C(c4ccccc4C31)N2C(=O)C(F)(F)F` (some centres undefined), with “inactive”; and `CCN1C(=O)N[C@@H](c2ccccc2)[C@@H](C(=O)OC)[C@H]1C`, with “inactive”.
